Values joined by “and” are separate entries in the source; they are usually repeats but may differ in a detail not shown here. Equal values may be shown once. Some compounds were tested as several samples or in several runs, with calls that do not always agree. Active and inactive are the calls of the source. How the source made its calls: active means hit-call score of the fitted dose curve at least 0.9, where 1 is the maximum; inactive means score below 0.9.
Legend:
[1] = read-out: Human Leukocyte Antigen - DR isotype (HLADR), HLA-DRA (gene 3122); assay: BSK_BE3C_HLADR: BioMAP Diversity Plus: BE3C Assay for Human Leukocyte Antigen - DR isotype (HLADR) Biomarker Activity (AID 2283032); settings: primary human bronchial epithelial cells; actives raise or lower the signal
In short: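 ELISA read-out of HLA-DR on human lung bronchial epithelial primary cells, measured 24 h post-dosing. Both increases and decreases were scored relative to DMSO vehicle.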

[2] = read-out: Vascular cell adhesion molecule 1 (VCAM1), VCAM1 (gene 7412); assay: BSK_4H_VCAM1: BioMAP Diversity Plus: 4H Assay for Vascular cell adhesion molecule 1 (VCAM1) Biomarker Activity (AID 2283033); settings: primary human endothelial cells (HUVEC); actives raise or lower the signal
In short: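 ELISA read-out of VCAM-1 on human umbilical vein endothelium 24 hours after chemical dosing; gain or loss of signal was fitted relative to DMSO, with sulforhodamine B staining of parallel cultures flagging overt cytotoxicity.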

[3] = read-out: Monokine induced gamma interferon (MIG), CXCL9 (gene 4283); assay: BSK_BE3C_MIG: BioMAP Diversity Plus: BE3C Assay for Monokine induced gamma interferon (MIG) Biomarker Activity (AID 2283035); settings: primary human bronchial epithelial cells; actives raise or lower the signal
In short: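 Primary human bronchial epithelial cells treated for 24 h; MIG levels measured by ELISA, fitted bidirectionally versus DMSO. Parallel SRB total-protein staining assessed cytotoxicity.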

[4] = read-out: Plasminogen activator inhibitor-1 (PAI1), SERPINE1 (gene 5054); assay: BSK_BE3C_PAI1: BioMAP Diversity Plus: BE3C Assay for Plasminogen activator inhibitor-1 (PAI1) Biomarker Activity (AID 2283037); settings: primary human bronchial epithelial cells; actives raise or lower the signal
In short: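 Primary human lung bronchial epithelial cells; chemical dosing; 24 h; PAI-1 measured by ELISA; bidirectional fit referenced to DMSO as negative control.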

[5] = read-out: urokinase plasminogen activator (uPA), PLAU (gene 5328); assay: BSK_BE3C_uPA: BioMAP Diversity Plus: BE3C Assay for urokinase plasminogen activator (uPA) Biomarker Activity (AID 2283038); settings: primary human bronchial epithelial cells; actives raise or lower the signal
In short: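 Human primary bronchial epithelial cells were exposed to chemical for 24 h, then uPA levels were measured by ELISA. Responses were fitted bidirectionally against DMSO as negative control and baseline. Parallel SRB staining of total protein gauged overt cytotoxicity.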

[6] = read-out: Interleukin-6 (IL6), IL6 (gene 3569); assay: BSK_CASM3C_IL6: BioMAP Diversity Plus: CASM3C Assay for Interleukin-6 (IL6) Biomarker Activity for (AID 2283040); settings: primary human coronary artery smooth muscle cells; actives raise or lower the signal
[7] = read-out: Tissue plasminogen activator (tPA), PLAT (gene 5327); assay: BSK_BE3C_tPA: BioMAP Diversity Plus: BE3C Assay for Tissue plasminogen activator (tPA) Biomarker Activity (AID 2283041); settings: primary human bronchial epithelial cells; actives raise or lower the signal
In short: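 Primary human lung bronchial epithelial cultures receive test chemical; after 24 h, tPA is quantified by ELISA, and gain or loss of signal is fitted bidirectionally relative to DMSO baseline.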

[8] = read-out: Transforming growth factor beta 1 (TGFb1), TGFB1 (gene 7040); assay: BSK_BE3C_TGFb1: BioMAP Diversity Plus: BE3C Assay for Transforming growth factor beta 1 (TGFb1) Biomarker Activity (AID 2283036;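 further: TGF-b1 protein level measured by ELISA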); settings: primary human bronchial epithelial cells; actives raise or lower the signal
In short: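 Primary human lung bronchial epithelial cells; compound exposure 24 h; TGF-b1 by ELISA; bidirectional fit, DMSO baseline. Parallel SRB total-protein staining for cytotoxicity.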

[9] = read-out: Urokinase-type plasminogen activator receptor (uPAR), PLAUR (gene 5329); assay: BSK_BE3C_uPAR: BioMAP Diversity Plus: BE3C Assay for Urokinase-type plasminogen activator receptor (uPAR) Biomarker Activity (AID 2283039); settings: primary human bronchial epithelial cells; actives raise or lower the signal
In short: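 Human bronchial epithelial primary cells; chemical exposure 24 h; uPAR by ELISA; bidirectional fit vs DMSO control.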

Measured: AC50

COC(=O)CCC(F)(F)C(F)(F)C(F)(F)C(F)(F)F
not listed: [8] | [9]
inactive: all other assays above

O=C(O)C(F)(F)C(F)(F)F
not listed: [8] | [9]
inactive: all other assays above

C=CC(=O)OCC(F)(F)C(F)(F)C(F)(F)C(F)(F)C(F)(F)C(F)(F)C(F)(F)F
not listed: [8] | [9]
inactive: all other assays above

C=CC(F)(F)C(F)(F)C(F)(F)C(F)(F)C(F)(F)C(F)(F)C(F)(F)C(F)(F)C=C
not listed: [8] | [9]
inactive: all other assays above

CC(CCl)OP(=O)(OC(C)CCl)OC(C)CCl (stereo not drawn)
inactive: all assays above

CCN(CC)c1ccc2c(C)cc(=O)oc2c1
not listed: [9]
inactive: all other assays above

CCCCCCC(C)OC(=O)CCCCC(=O)OC(C)CCCCCC (stereo not drawn)
inactive: all assays above

O=C(CC(=O)C(F)(F)C(F)(F)F)C(F)(F)F
not listed: [8]
inactive: all other assays above

FC(F)(F)C(F)(F)C(F)(F)C(F)(F)C(F)(F)C(F)(F)CC1CO1 (stereo not drawn)
not listed: [8]
inactive: all other assays above

CCO[Si](CCC(F)(F)C(F)(F)C(F)(F)C(F)(F)C(F)(F)C(F)(F)F)(OCC)OCC
not listed: [8]
inactive: all other assays above

OCC(F)(F)C(F)(F)C(F)(F)C(F)F
not listed: [8] | [9]
inactive: all other assays above

O=C(Cl)C(F)(F)C(F)(F)C(F)(F)C(F)(F)C(F)(F)C(F)(F)C(F)(F)C(F)(F)F
active: [1] 50 µM and 48.6 µM and 50.7 µM | [3] 55.3 µM and 46.6 µM and 46.1 µM | [5] 51.7 µM and 48.2 µM and 47.1 µM | [9] 47.8 µM and 53.7 µM and 48.4 µM | [7] 27.5 µM and 22.8 µM
inactive: [2] | [4] | [6] | [7]

CCCCOCCOCCOC(=O)CCCCC(=O)OCCOCCOCCCC
not listed: [9]
inactive: all other assays above

FC(F)(F)C(F)(F)C(F)(F)C(F)(F)C(F)(F)C(F)(F)C(F)(F)C(F)(F)F
not listed: [8]
inactive: all other assays above

CC(C)(C)C(=O)CC(=O)C(F)(F)C(F)(F)C(F)(F)F
not listed: [8]
inactive: all other assays above

FC(F)(F)C(F)(F)C(F)(F)C(F)(F)C(F)(F)C(F)(F)C(F)(F)I
not listed: [8] | [9]
inactive: all other assays above

OCCCC(F)(F)C(F)(F)C(F)(F)C(F)(F)C(F)(F)C(F)(F)C(F)(F)F
active: [1] 50.4 µM and 45.9 µM | [2] 46.4 µM and 48.6 µM | [3] 49.6 µM and 55.7 µM | [4] 47.1 µM and 30 µM | [5] 46.5 µM and 47.5 µM | [9] 52.4 µM and 47.2 µM | [6] 42.1 µM and 48.2 µM | [7] 35.7 µM and 30 µM

O=C(O)C=C(C(F)(F)F)C(F)(F)F
active: [2] 15.2 µM and 5.95 µM | [6] 13.2 µM and 1.37 µM | [7] 8.7 µM and 1.53 µM
inactive: [1] | [3] | [4] | [5]

O=C(O)C(F)(OC(F)(F)C(F)(OC(F)(F)C(F)(F)C(F)(F)F)C(F)(F)F)C(F)(F)F (stereo not drawn)
not listed: [8] | [9]
inactive: all other assays above

O=S(=O)(OCC(F)F)C(F)(F)F
not listed: [8] | [9]
inactive: all other assays above

FC(F)(F)C(F)(F)C(F)(F)C(F)(F)C(F)(F)C(F)(F)C(F)(F)Br
not listed: [8] | [9]
inactive: all other assays above

CCCCCCCOC(=O)c1ccccc1C(=O)OCCCCCCC
inactive: all assays above

O=S(=O)(O)C(F)(F)C(F)(F)C(F)(F)C(F)(F)C(F)(F)C(F)(F)C(F)(F)F
not listed: [8]
inactive: all other assays above

FC1CC(F)(F)C(F)(F)C1(F)F (stereo not drawn)
not listed: [8] | [9]
inactive: all other assays above

FC(F)(F)C(F)(F)C(F)(F)C(F)(F)C(F)(F)C(F)(F)CCS
not listed: [8] | [9]
inactive: all other assays above

OCC(F)(F)C(F)(F)C(F)(F)C(F)(F)C(F)(F)C(F)F
not listed: [8] | [9]
inactive: all other assays above

O=C(O)C(F)(F)C(F)(F)C(F)(F)C(F)(F)F
not listed: [8]
inactive: all other assays above

CS(C)(=O)=O
inactive: all assays above

Nc1ccc([N+](=O)[O-])cc1O
not listed: [9]
inactive: all other assays above

O=C(O)C(F)(F)C(F)(F)C(F)(F)C(F)(F)C(F)(F)C(F)(F)C(F)(F)C(F)(F)C(F)(F)C(F)F
inactive: [6] | [7]
active: [1] 10.5 µM | [2] 47.8 µM and 55.4 µM | [3] 15 µM and 14.9 µM | [4] 14 µM and 12.1 µM | [5] 16.5 µM and 10.6 µM | [9] 15.7 µM and 16.7 µM

OCC(F)(F)C(F)(F)C(F)(F)F
not listed: [8]
inactive: all other assays above

FC(F)(F)C(F)(F)C(F)(F)C(F)(F)CCI
not listed: [8] | [9]
inactive: all other assays above

FC(F)(Br)C(F)(F)C(F)(F)C(F)(F)C(F)(F)C(F)(F)Br
not listed: [8] | [9]
inactive: all other assays above

C=CC(F)(F)C(F)(F)C(F)(F)C(F)(F)C(F)(F)C(F)(F)C(F)(F)C(F)(F)F
not listed: [8] | [9]
inactive: all other assays above

O=C(O)C(F)(F)C(F)(F)C(F)(F)C(F)(F)C(F)(F)C(F)(F)C(F)(F)C(F)(F)C(F)(F)C(F)(F)C(F)(F)C(F)(F)F
active: [2] 3.66 µM and 1.18 µM
not listed: [8] | [9]
inactive: all other assays above

Source: PubChem BioAssay (EPA / NIEHS)
